# In PubChem BioAssay AID488969 (Vanderbilt High Throughput Screening Facility, 2010):
# In all, about 110,000 compounds were measured (“z-score”: median about -0.1, highest 2% from about 2 on). Only a selection was taken, and the highest values are over-represented in it overall. The source made the active and inactive calls.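 Rule for the calls: active = z-score in the third read window above 3 or below -3; inactive = the rest.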
# Target: Metabotropic glutamate receptor 8 (Rattus norvegicus) (UniProt P70579)
# Test: rat mGluR8 modulators via GIRK flux, primary screen, cell-based, thallium flux, HTS (AID 488969)
# Settings: HEK293 rat mGluR8, GIRK (G protein-gated inwardly rectifying potassium channel) thallium flux, FluoZin2; at 10 µM; stronger effect = higher value; submaximal glutamate (EC20) added with thallium
# Metabotropic glutamate receptor 8 (Rattus norvegicus), sequence (P70579 whole entry, looked up): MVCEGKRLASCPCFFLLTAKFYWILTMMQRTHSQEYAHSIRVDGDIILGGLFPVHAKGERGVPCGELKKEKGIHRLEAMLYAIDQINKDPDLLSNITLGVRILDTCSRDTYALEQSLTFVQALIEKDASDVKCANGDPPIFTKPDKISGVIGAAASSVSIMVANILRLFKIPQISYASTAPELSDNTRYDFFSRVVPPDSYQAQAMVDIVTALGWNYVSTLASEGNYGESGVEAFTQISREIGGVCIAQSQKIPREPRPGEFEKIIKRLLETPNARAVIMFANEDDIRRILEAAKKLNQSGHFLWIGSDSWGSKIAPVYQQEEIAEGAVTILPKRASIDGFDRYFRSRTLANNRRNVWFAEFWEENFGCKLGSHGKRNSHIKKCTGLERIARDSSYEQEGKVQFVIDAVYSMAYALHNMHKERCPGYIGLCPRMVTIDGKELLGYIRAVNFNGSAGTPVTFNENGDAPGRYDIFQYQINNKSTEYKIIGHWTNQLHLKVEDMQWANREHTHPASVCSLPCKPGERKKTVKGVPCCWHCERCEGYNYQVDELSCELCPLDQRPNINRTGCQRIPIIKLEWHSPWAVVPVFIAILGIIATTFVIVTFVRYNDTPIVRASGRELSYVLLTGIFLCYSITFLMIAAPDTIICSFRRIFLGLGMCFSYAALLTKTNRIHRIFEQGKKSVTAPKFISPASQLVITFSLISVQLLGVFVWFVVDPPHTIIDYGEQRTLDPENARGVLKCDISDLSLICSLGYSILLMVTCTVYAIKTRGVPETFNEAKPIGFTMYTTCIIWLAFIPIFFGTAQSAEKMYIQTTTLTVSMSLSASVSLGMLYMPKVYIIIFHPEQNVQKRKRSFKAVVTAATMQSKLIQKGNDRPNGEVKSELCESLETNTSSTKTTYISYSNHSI
row,SMILES,z-score
1,O=C(CCCn1c(SCC(=O)NC2CCCCC2)nc2ccccc2c1=O)NCC1CCCO1 (stereo unspecified),-0.0674
2,COC(=O)c1sccc1-c1ccc(/C=N/OCc2c(Cl)cccc2Cl)o1,-0.187
3,Cc1nc2ccc(F)cc2cc1C(=O)NCc1ccco1,-0.0284
4,CCCC12CN3CCN(CC(C3)/C1=N\NC(=O)Nc1ccccc1)C2,-0.242
5,COc1ccc(Cc2nnc(N)s2)cc1,-0.0129
6,CC(=O)c1ccc(N2CCN(C(=O)CCCn3c(=S)[nH]c4cc5c(cc4c3=O)OCO5)CC2)cc1,2.56
7,C=C(C)C1CC=C(C)/C(=N/NC(=O)COc2ccc(C)cc2)C1 (stereo unspecified),1.47
8,COc1cc(NC(=O)C2CCCO2)c(OC)cc1Cl (stereo unspecified),-0.106
9,CCOC(=O)c1ccc(Nc2ncnc3nc[nH]c23)cc1,-0.0179
10,Cc1cccc(C(C)(C)C)c1OCCOCCN1CCCC1,0.391
11,COc1ccccc1C(=O)Nn1cnc2ccccc2c1=O,0.366
12,Cc1nn(C)c(C)c1/C=C(\C#N)C(N)=O,-0.273
13,Cc1cccc(OCC(=O)Nc2ccccc2C(=O)N2CCOCC2)c1,-0.0499
14,Cc1ccc(C(=O)N/N=C/C2=Cc3ccccc3OC2C)cc1 (stereo unspecified),3.08 (active)
15,Cn1nnnc1SCc1nnc(-c2ccc(F)cc2)o1,-0.226
16,CC(C)(C)c1nnc(N/N=C/c2ccccc2)n(N)c1=O,2.74
17,O=C(COC(=O)c1cccc([N+](=O)[O-])c1)c1ccc(OCc2ccccc2)cc1,-0.231
18,CCOC(=O)C(NCCCO)c1ccccc1 (stereo unspecified),-0.247
19,O=C(Nc1nnc(-c2ccc3c(c2)CCCC3)o1)C1CCCCC1,-0.309
20,O=C(/C=C/c1ccccc1)NC(NC(=S)Nc1cc(Cl)ccc1Cl)C(Cl)(Cl)Cl (stereo unspecified),5.83 (active)
21,O=c1c2ccccc2[nH]c(=S)n1C1CCCCC1,12.5 (active)
22,CCOC(=O)c1c(NC(=O)C2C3C=CC(CC3)C2C(=O)O)sc(C)c1C (stereo unspecified),0.959
23,CCCc1cc(=O)n2[nH]c(-c3ccccc3)cc2n1,0.844

row,SMILES,z-score
1,Fc1cc(F)c2nc(Nc3nc4c(F)cccc4s3)sc2c1,9.18 (active)
2,CCN1CCN(CCCNC(=O)c2cc3c(=O)[nH]c4ccccc4c3s2)CC1,0.477
3,Nc1nc(Nc2ccccc2)nc(NCc2ccco2)c1[N+](=O)[O-],4.24 (active)
4,CC(=O)N1CCCc2ccccc21,0.0326
5,Cc1cc(C(=O)N/N=C/c2ccc(-c3ccccc3Cl)o2)n[nH]1,-0.496
6,S=c1[nH]nc(-c2ccc3ccccc3n2)n1-c1ccc(Cl)cc1,0.934
7,CCN(CC)S(=O)(=O)c1csc(C(=O)NCc2ccccc2)c1,2.45
8,CCN(CC)CCCN1C(=O)c2oc3ccccc3c(=O)c2C1c1cccc(OC)c1OC (stereo unspecified),0.625
9,CCC(=O)NC(=S)Nc1ccccc1C(=O)OC,-0.308
10,CC1(C)Cc2c(sc3c2c(=N)n(Cc2ccco2)c(=O)n3Cc2ccccc2)CO1,-0.918
11,CCOc1ccc(OCCSc2nc3ccccc3c(=O)[nH]2)cc1,-0.398
12,CCC(=O)Nc1nnc(C)s1,0.946
13,S=c1[nH]nc(-c2ccco2)n1/N=C/c1cccs1,-0.0217
14,Cc1cc(=O)[nH]c(SCC(=O)Nc2nc(-c3ccccc3)c(-c3ccccc3)o2)n1,-1.38
15,CCC/C(=N\NC(=O)c1csc(C)c1C)c1cccs1,0.475
16,Cc1cc(Oc2ccc3ccccc3c2)nc(SCC(=O)c2ccccc2)n1,-0.14
17,COc1ccc(-c2nc(N)nc(C)c2Oc2ccccc2Br)c(O)c1,-0.381
18,CCOc1ccc(C(CC(=O)O)NC(=O)c2sc3ccccc3c2Cl)cc1 (stereo unspecified),-0.958
19,CCOc1ccc(C(=O)CC(=O)C(=O)NCCc2ccc(OC)c(OC)c2)cc1,-0.0424
20,CCc1ccc2nc(-c3cccc(C)c3)nc(SCC(=O)NCC3CCCO3)c2c1 (stereo unspecified),-0.227
21,O=C(NCC1COc2ccccc2O1)c1ccccc1 (stereo unspecified),0.298
22,O=C(CCc1ccccc1)Nc1nnc(-c2ccc3c(c2)CCCC3)o1,-0.145
23,O=C(c1ccccc1)n1ccn(-c2ccccc2)c1=S,-1.09

row,SMILES,z-score
1,COC(=O)c1ccc(NC(=O)C23CCC(C)(C(=O)O2)C3(C)C)cc1 (stereo unspecified),2.35
2,COc1ccc(S(=O)(=O)N(C)CC(=O)Nc2ccc3c(c2)OCO3)cc1,0.0177
3,O=C(O)CCC(=O)NC1CCCCCCC1,3.34 (active)
4,CCn1c(SCC(=O)Nc2nnc(C)s2)nnc1-c1ccco1,-0.0211
5,CCOC(=O)N1CCN(c2nnnn2-c2ccccc2)CC1,-0.14
6,CCOC(=O)c1ccc(NC(=O)CSc2nnc(COc3ccccc3)n2C)cc1,-0.177
7,O=C(OCC#CCSc1nnc(-c2ccncc2)o1)c1cccs1,-0.0957
8,O=C(Nc1nc2ccccc2s1)c1ccc(Cl)s1,1.22
9,Cc1ccc(-n2c(SCC(N)=O)nnc2-c2ccccn2)cc1,2.09
10,Cc1ccc(S(=O)(=O)N2CCCCC2)cc1NC(=O)CSc1ccc2c(c1)OCCO2,-0.361
11,Cc1ccc(CSc2ncnc3c2cnn3-c2ccccc2)cc1,0.333
12,Cc1sc(NC(=O)c2ccco2)c(CN2CCN(c3ccccc3)CC2)c1C,-0.213
13,O=S(=O)(NCC1CCCO1)c1ccc(S(=O)(=O)N2CCc3ccccc3C2)cc1 (stereo unspecified),0.1
14,Cn1c(=O)[nH]c(=O)c2c1nc(NCc1ccccc1)n2CCCc1ccccc1,-0.132
15,COc1ccc(C)c(S(=O)(=O)Nc2ccc(OCC(=O)O)cc2)c1,0.2
16,COc1ccc(NC(=O)C(NC(=O)CC2NC(=O)NC2=O)c2ccccc2)cc1 (stereo unspecified),0.0457
17,O=C(c1ccccc1Cl)N1CCc2ccccc2C1,-1.42
18,CC(=O)Nc1cc(C(F)(F)F)ccc1Oc1cccc(Br)c1,-0.653
19,Cc1cc(C)cc(C(=O)NCC(=O)OCC(=O)N2c3ccccc3NC(=O)C2(C)C)c1,-0.138
20,O=C(NCCN1CCCC1)c1ccc(CS(=O)(=O)c2c(Cl)cccc2Cl)o1,-0.063
21,COc1ccccc1NC(=O)COc1ccc(C(F)(F)F)cc1[N+](=O)[O-],4.19 (active)
22,CS(=O)(=O)N(CC(=O)Nc1ccccc1)Cc1ccc(Cl)cc1,0.264
23,Cc1ccc(S(=O)(=O)N2CCC(C(=O)NC3CCCCCC3)CC2)cc1,-0.0732

row,SMILES,z-score
1,Cc1cc(C)cc(-n2c(SCC(=O)Nc3cccc(S(=O)(=O)NC4=NCCCCC4)c3)nc3ccccc3c2=O)c1,-0.139
2,COc1ccc(NC(=S)NNC(=O)COc2ccc(Cl)cc2Cl)cc1,2.95
3,Cc1cccc(N=C2NC(=O)/C(=C/C=C/c3ccco3)S2)c1,0.7
4,CCc1ccc2[nH]c(=O)c(C(c3nnnn3Cc3ccco3)N3CCC(C)CC3)cc2c1 (stereo unspecified),-0.27
5,COc1ccc(N2C(=O)/C(=C/c3cccs3)NC2=S)cc1,1.07
6,O=C(Cc1cccs1)NNC(=S)NC(=O)c1ccccc1,0.646
7,C/C(=N\OCC(=O)Nc1ccc(F)c(F)c1F)c1cc2ccccc2o1,-1.92
8,COc1ccc2cc(Br)ccc2c1CC(=O)NC(C)(C)C,-0.349
9,CC(C)NC(=S)N/N=C/c1ccc(N2CCOCC2)cc1,0.522
10,Cn1c(CNC(=O)c2ccc(Cl)cc2)nnc1SCC(=O)Nc1sc2c(c1C#N)CCCC2,0.356
11,CCCCC(=O)Nc1ccc(C(=O)NNC(=O)c2ccc(C)c(Br)c2)cc1,-0.00519
12,Cc1cccc(NC(=S)NC(=O)c2cccs2)n1,5.04 (active)
13,CCn1c(COc2ccc(C)cc2)nnc1SCc1nc2ccccc2[nH]1,-0.0293
14,COC(=O)c1cc2c(s1)-c1ccccc1OC2,-0.0119
15,Cn1cc([N+](=O)[O-])c(C(=O)N/N=C/c2ccccc2)n1,-0.138
16,Cc1ccc(C(=O)O)cc1S(=O)(=O)N1CCOCC1,-0.267
17,Cc1cc(N2CCCCC2)nc(NCc2ccccc2)n1,0.794
18,CCOc1ccccc1-c1nc(C(N)=O)c2[nH]c(=O)n(-c3cccc(C)c3)c2n1,-1.43
19,O=C(CSc1ncnc2c1cnn2-c1ccc(F)cc1)NCc1ccc2c(c1)OCO2,0.54
20,c1ccc(-n2ncc3c(N4CCCCC4)ncnc32)cc1,-0.259
21,CCCCOC(=O)c1ccc(NC(=S)NC(=O)c2c(Br)c(C)nn2C)cc1,4.24 (active)
22,CCOC(=O)C1CCCN(C(=O)c2cc3c(-c4cccc(OC)c4)nn(C)c3s2)C1 (stereo unspecified),-0.832
23,Cc1[nH]n(-c2ccccc2)c(=O)c1/C=N\NC(=O)C1COc2ccccc2O1 (stereo unspecified),-0.0839

row,SMILES,z-score
1,CC(C)(C)c1ccc(NC(=O)COC(=O)c2ccc([N+](=O)[O-])s2)cc1,2.01
2,NC(=O)C1CCN(c2ccc(C(F)(F)F)cc2[N+](=O)[O-])CC1,0.0305
3,O=C(NC(=S)Nc1ccc2c(c1)OCO2)c1ccc(Cl)cc1,0.837
4,O=C(NC1CCCCCC1)C1c2ccccc2C(=O)N1CCCN1CCOCC1 (stereo unspecified),-0.316
5,CC(C)CC(=O)CN1C(=O)C2(OCCO2)c2ccccc21,6.5 (active)
6,Cc1ccc(OC(=O)CCc2c(C)nc3ncnn3c2C)cc1,-0.382
7,S=c1[nH]nc(-c2ccncc2)n1Cc1ccccc1,1.42
8,Cc1ccccc1Nc1nc2ccccc2s1,0.103
9,O=C1CN(C(=O)CSc2nc3cc(Cl)ccc3c(=O)n2Cc2ccccc2)c2ccccc2N1,7.11 (active)
10,COc1cc(-c2nc(-c3ccc(NC(=O)c4ccc5c(c4)OCO5)cc3)no2)cc(OC)c1OC,0.262
11,O=C(NCc1ccccn1)c1c(Cl)cccc1Cl,0.0849
12,COc1cc(OC)cc(C(=O)NC(=S)Nc2ccc3c4c(cccc24)CC3)c1,0.967
13,O=C(NC(=S)Nc1ccc(Cl)cn1)c1cccs1,10.3 (active)
14,NC(=O)c1ccc(Cc2ncc(C(F)(F)F)cc2Cl)s1,4.24 (active)
15,Cc1ccc(C(=O)N2CC(C)OC(C)C2)c(Cl)c1 (stereo unspecified),-0.0463
16,Cc1cccc(-c2nc(CSCC(=O)N3CCN(c4ccccn4)CC3)c(C)o2)c1,-1.37
17,COCc1nnc(NC(=O)c2ccco2)s1,0.76
18,CCOC(=O)c1ccc(NC(=S)NC(=O)COc2ccccc2)cc1,3.05 (active)
19,CCOC(=O)C(Oc1ccc2c(-c3ccccc3)cc(=O)oc2c1C)c1ccccc1 (stereo unspecified),-0.0738
